# Assay results taken from PubChem BioAssay (NCATS).
# Records with an inconclusive call do not appear. Entries that show only a call come without a potency. Active and inactive are the calls of the source. Calls come from the whole dose curve; as a rule, active = well fitted inhibition curve with a large enough effect; inconclusive = small, poorly fitted or top-dose-only effect; inactive = flat fitted curve, though single readings scatter.
# Assay: P-glycoprotein substrates identified in KB-8-5-11 adenocarcinoma cell line, qHTS therapeutic library screen (AID 1346987); note: nearly all actives have a fitted effect of over 65% in size
# Settings: KB-8-5-11 (P-gp overexpressing) viability, CellTiter-Glo, 72 h; series mostly up to 44.5 µM
# In short: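 Human cervical adenocarcinoma KB-8-5-11 cells, selected in colchicine to over-express P-gp and assayed without it, were exposed for 72 h to titrated compounds. An ATP-based luminescent viability signal gave AC50.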
# Potency is the fitted concentration of half-maximal effect.
row,Structure (SMILES),Potency
1,COC1CC/C=C(\C)C(=O)Nc2cc(O)cc(c2)CC(C)CC(OC)C(O)C(C)/C=C(\C)C1OC(N)=O (centres undefined),inactive
2,OC[C@H]1O[C@@H](OC/C=C/c2ccc(O)cc2)[C@H](O)[C@@H](O)[C@@H]1O,inactive
3,CN(C)C(=O)COC(=O)c1cc(-c2ccc(C3CCNCC3)cc2)c2ccc(-c3ccc(C(F)(F)F)cc3)cc2c1,18.4 µM (active)
4,CC1(C=O)CCCC2(C)C1CCC13CC(CO)C(CCC12)C3 (centres undefined),inactive
5,COc1ccccc1-c1ccc(-c2cn(C(=O)N3CCCCC3Cc3ccccc3)nn2)cc1 (centres undefined),inactive
6,CC(=O)O[C@H]1[C@H](O)C[C@@]2(C)C(CC[C@]3(C)C2CC=C2C4CC(C)(C)CC[C@]4(C(=O)O)CC[C@]23C)C1(C)C (some centres undefined),inactive
7,NS(=O)(=O)c1ccc(N2CCN(CC[C@@H]3OCCc4ccccc43)CC2)cc1,inactive
8,C/C1=C/CCC2=CC(OC2=O)C(C)(C)/C=C/C1=O (centres undefined),3.26 µM (active)
9,COc1ccc(CN2CCN(C(=O)CCNC(=O)c3ccc(C(C)(C)C)cc3)CC2)cc1,inactive
10,CC(C)C[C@@H]1NC(=O)[C@@H](Cc2ccccc2)NC(=O)C(CCCCCC(=O)C2CO2)NC(=O)[C@@H]2CCCCN2C1=O (some centres undefined),3.99 µM (active)
11,CC(=O)O[C@@H]1[C@@H](OC(C)=O)[C@H](C)O[C@@H](O[C@H]2[C@@H]3C=CO[C@@H](O[C@@H]4O[C@H](CO)[C@@H](O)[C@H](O)[C@H]4O)[C@@H]3[C@@]3(CO)O[C@@H]23)[C@@H]1OC(=O)/C=C/c1ccccc1,inactive
12,Cc1ccc(N2CCN(CCC3NC(=O)c4ccccc43)CC2)cc1C (centres undefined),inactive
13,COc1ccccc1C(=O)Nc1cc2c(cc1N1CCCC1)n(C)c(=O)n2C,18.4 µM (active)
14,CCCCCc1ccc(/C=C/C(=O)Nc2cc(Cl)ccc2C(=O)O)cc1,inactive
15,Cc1ccc(-c2ncccn2)c(C(=O)N2C[C@H](COc3ccc(F)cn3)CC[C@H]2C)c1,inactive
16,O=C(NC1(c2ccccc2)CC1)c1c(CN2CCC(N3CCCCC3)CC2)c(-c2cccc(C(F)(F)F)c2)nc2cc(Br)ccc12,23.1 µM (active)
17,CC(C)Oc1ccc(-c2cnc3c(-c4ccnc5ccccc45)cnn3c2)cc1,inactive
18,COc1ccccc1OCCNCC(O)CCOc1cccc2[nH]c3ccccc3c12 (centres undefined),18.4 µM (active)
19,Cc1csc(N(C(=O)CSc2ccc(-c3ccccc3)nn2)C2CC2)n1,inactive
20,O=C(Nc1ccc2[nH]nc(-c3ccncc3)c2c1)[C@@H]1CCN(CC(=O)N2CCN(c3ccc(-c4ncccn4)cc3)CC2)C1,inactive

row,Structure (SMILES),Potency
1,CCCCCCOC(=O)/N=C(\N)c1ccc(NCc2nc3cc(C(=O)N(CCC(=O)OCC)c4ccccn4)ccc3n2C)cc1,inactive
2,O=C(O)C1=CO[C@@H](O[C@@H]2O[C@H](CO)[C@@H](O)[C@H](O)[C@H]2O)[C@@H]2C(CO)=CC[C@H]12,inactive
3,CCOc1ccc(Cc2nc(-c3c(C)nc4ccccn34)cs2)cc1,0.0184 µM (active)
4,CC(C)(C)C1CCN(C(=O)n2ncc(C(O)(c3ccccc3)c3ccccc3)n2)CC1,20.6 µM (active)
5,CN(C)CCN(Cc1ccccc1)C(=O)c1cc(-c2ccc(F)cc2)n2nc(C(C)(C)C)cc2n1,20.6 µM (active)
6,COC(=O)CC1OC(C)C2=C(O)c3c(O)cccc3C(=O)C23OC13 (centres undefined),10.1 µM (active)
7,Nc1nc2c(cnn2CCCc2ccc(O)cc2)c2nc(-c3ccco3)nn12,inactive
8,OC1(CN2CCC(COc3noc4cccc(O[C@@H]5CCOC5)c34)CC2)CCOCC1,inactive
9,COc1ccc(NC(=O)c2ccc(-c3ccc(C(=N)N)cc3C)cc2)cc1N1CCN(C)CC1,inactive
10,CC/C=C\CC1C(=O)C=CC1(CCCCC1CCC(=O)O1)OC(C)=O (centres undefined),inactive
11,C=C1CCC2C(C)(C(=O)O)CCCC2(C)C1CCC1=CCOC1=O (centres undefined),inactive
12,COc1ccc(CNc2nc(N(CCO)CCO)nc3c2ncn3C(C)C)cc1,5.8 µM (active)
13,Cc1cc(-c2ncc(-c3cccnc3)cc2/C=C/c2ccccc2)cnc1-c1cccnc1,10.3 µM (active)
14,C/C=C\NC(=O)C1NC(=O)C(CC(N)=O)NC(=O)C(NC(=O)C(=O)C(C)CC)Cc2ccc(O)c(c2)-c2cccc3c2NC(=O)C3(O)C1O (centres undefined),inactive
15,N[C@@H]1c2cccnc2[C@H](OC(=O)N2CCC(n3c(=O)[nH]c4ncccc43)CC2)CC[C@H]1c1cccc(F)c1F,inactive
16,CC(C)C[C@@H](C(=O)N[C@@H](Cc1ccc(OCc2ccccc2)cc1)C(=O)NC(C)(C)C)N(C)Cc1ccc(C(C)(C)C)cc1,inactive
17,CC(=O)OC1CC2(C)C(CCC(C)C23Cc2c(O)cc(CO)c(C=O)c2O3)C(C)(C)C1O (centres undefined),inactive
18,Cc1ccc(CNc2ncnc3ccc(-c4ccc(CO)o4)cc23)o1,inactive
19,CCn1c(=O)n([C@H]2CCCN(c3nccc(-c4cc5ccccc5o4)n3)C2)c2ccccc21,inactive
